Reference: the supplement of paper PMC10037445
The full ranking holds about 2,900 compounds; the median of “NF-kB SEAP reporter activity, fold change vs agonist alone” is about 0.99, and the highest 2% start at about 2.6. This excerpt belongs to a sample that is enriched for the highest values.

Assays:
[1] = test system: RAW-Dual; assay: NF-kB SEAP reporter activity, fold change vs agonist alone; higher = enhanced NF-kB activity
In short: (§1)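 Reporter activity is given as fold change relative to agonist-alone wells. To measure it, 50 nL of library stock was pin-tooled onto RAW-Dual macrophages (50,000 cells/well, DMEM, 384-well plates), a PRR agonist followed 1 h later, and cells stayed at 37 °C, 5% CO2. Twenty hours on, supernatant was assayed for IRF (QuantiLuc luminescence) and NF-κB (QuantiBlue, 620 nm absorbance), and wells under 70% of agonist-control IncuCyte confluency in both mask sets were marked cytotoxic.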

[2] = test system: RAW-Dual; assay: NF-kB SEAP reporter activity, fold change vs agonist alone; cytotoxicity flag (confluency mask): not cytotoxic; library stock concentration (final ~1000-fold dilution): 10 mM; higher = enhanced NF-kB activity
In short: as §1

[3] = test system: RAW-Dual; assay: NF-kB SEAP reporter activity, fold change vs agonist alone; cytotoxicity flag (confluency mask): cytotoxic (confluency <70% of control); library stock concentration (final ~1000-fold dilution): 10 mM; higher = enhanced NF-kB activity
In short: as §1

[4] = test system: RAW-Dual; assay: NF-kB SEAP reporter activity, fold change vs agonist alone; cytotoxicity flag (confluency mask): not cytotoxic; library stock concentration (final ~1000-fold dilution): .1 mM; higher = enhanced NF-kB activity
In short: as §1

[5] = library stock concentration (final ~1000-fold dilution): 10 mM, cytotoxicity flag (confluency mask): not cytotoxic, agonist: MPLA (TLR4) […]
[6] = agonist: ODN 1826 (TLR9) 0.5 ug/mL
[7] = agonist: Pam2CSK4 (TLR2/6) 0.1 ug/mL
[8] = agonist: Pam3CSK4 (TLR2/1) 0.1 ug/mL
[9] = library stock concentration (final ~1000-fold dilution): 10 mM, cytotoxicity flag (confluency mask): not cytotoxic, agonist: Imiquimod (TLR7) […]
[10] = library stock concentration (final ~1000-fold dilution): 10 mM, cytotoxicity flag (confluency mask): cytotoxic (confluency <70% of control), agonist: Imiquimod (TLR7) […]
[11] = library stock concentration (final ~1000-fold dilution): 10 mM, cytotoxicity flag (confluency mask): cytotoxic (confluency <70% of control), agonist: MPLA (TLR4) […]

CC[N+](C)(CC)CCOC(=O)C(O)(c1ccccc1)c1ccccc1
NF-kB SEAP reporter activity [1, 5]: 1.01
NF-kB SEAP reporter activity ([2]; agonist: LPS (TLR4) 0.1 ug/mL): 0.821
NF-kB SEAP reporter activity [2, 6]: 0.989
NF-kB SEAP reporter activity [2, 7]: 0.934
NF-kB SEAP reporter activity [2, 8]: 1.39

COc1cc(-n2c(S)nc3ccccc3c2=O)c(Cl)cc1Cl
NF-kB SEAP reporter activity [1, 9]: 0.851
NF-kB SEAP reporter activity [1, 5]: 0.953
NF-kB SEAP reporter activity ([2]; agonist: LPS (TLR4) 0.1 ug/mL): 1.4
NF-kB SEAP reporter activity [2, 6]: 0.842
NF-kB SEAP reporter activity [2, 7]: 0.849
NF-kB SEAP reporter activity [2, 8]: 0.826

CCC1(c2c[nH]cn2)Cc2ccccc2C1.Cl
NF-kB SEAP reporter activity [1, 5]: 0.931
NF-kB SEAP reporter activity ([2]; agonist: LPS (TLR4) 0.1 ug/mL): 0.796
NF-kB SEAP reporter activity [2, 6]: 0.745
NF-kB SEAP reporter activity [2, 7]: 0.9
NF-kB SEAP reporter activity [2, 8]: 0.997

CN1C2CCC1CC(=O)C2
NF-kB SEAP reporter activity [1, 9]: 1.66
NF-kB SEAP reporter activity [1, 5]: 1.16
NF-kB SEAP reporter activity ([2]; agonist: LPS (TLR4) 0.1 ug/mL): 0.911
NF-kB SEAP reporter activity [2, 6]: 1.6
NF-kB SEAP reporter activity [2, 7]: 1
NF-kB SEAP reporter activity [2, 8]: 1.54

CCC1CN2CCC3(C(=O)Nc4ccccc43)C2CC1/C(=C\OC)C(=O)OC (stereo unspecified)
NF-kB SEAP reporter activity [1, 9]: 0.907
NF-kB SEAP reporter activity [1, 5]: 1.25
NF-kB SEAP reporter activity ([2]; agonist: LPS (TLR4) 0.1 ug/mL): 1.1
NF-kB SEAP reporter activity [2, 6]: 0.873
NF-kB SEAP reporter activity [2, 7]: 0.87
NF-kB SEAP reporter activity [2, 8]: 0.852

Cc1sc2c(c1C)C(c1ccc(Cl)cc1)=NC(CC(=O)OC(C)(C)C)c1nnc(C)n1-2 (stereo unspecified)
NF-kB SEAP reporter activity [1, 10]: 2.49
NF-kB SEAP reporter activity [1, 11]: 2.26
NF-kB SEAP reporter activity ([3]; agonist: LPS (TLR4) 0.1 ug/mL): 2.05
NF-kB SEAP reporter activity [3, 6]: 1.9
NF-kB SEAP reporter activity [3, 7]: 0.784
NF-kB SEAP reporter activity [3, 8]: 1.19

O.O=C1C=CCC2C3CCCN4CCCC(CN12)C34 (stereo unspecified)
NF-kB SEAP reporter activity [1, 9]: 0.531
NF-kB SEAP reporter activity [1, 5]: 0.792
NF-kB SEAP reporter activity ([2]; agonist: LPS (TLR4) 0.1 ug/mL): 1.41
NF-kB SEAP reporter activity [2, 6]: 0.558
NF-kB SEAP reporter activity [2, 7]: 0.957
NF-kB SEAP reporter activity [2, 8]: 1.11

CC1=CC2Cc3[nH]c(=O)ccc3C3(C1)NCCCC23 (stereo unspecified)
NF-kB SEAP reporter activity [1, 9]: 0.933
NF-kB SEAP reporter activity [1, 5]: 1.03
NF-kB SEAP reporter activity ([2]; agonist: LPS (TLR4) 0.1 ug/mL): 1.12
NF-kB SEAP reporter activity [2, 6]: 0.952
NF-kB SEAP reporter activity [2, 7]: 1.11
NF-kB SEAP reporter activity [2, 8]: 1.22

Cc1c(C(C)C2NCC(C)CC2O)ccc2c1CC1C2CC=C2CC(O)CCC21C (stereo unspecified)
NF-kB SEAP reporter activity [1, 9]: 0.945
NF-kB SEAP reporter activity [1, 5]: 1.15
NF-kB SEAP reporter activity ([2]; agonist: LPS (TLR4) 0.1 ug/mL): 1.1
NF-kB SEAP reporter activity [2, 6]: 1.02
NF-kB SEAP reporter activity [2, 7]: 0.866
NF-kB SEAP reporter activity [2, 8]: 1.03

COc1ccc(CC2NCC(O)C2OC(C)=O)cc1 (stereo unspecified)
NF-kB SEAP reporter activity [1, 10]: 0.133
NF-kB SEAP reporter activity [1, 11]: 0.231
NF-kB SEAP reporter activity ([3]; agonist: LPS (TLR4) 0.1 ug/mL): 0.216
NF-kB SEAP reporter activity [3, 6]: 0.171
NF-kB SEAP reporter activity [3, 7]: 0.0635
NF-kB SEAP reporter activity [3, 8]: 0.145

Cc1sc2c(c1C)C(c1ccc(Cl)cc1)=NC(CC(=O)Nc1ccc(O)cc1)c1nnc(C)n1-2 (stereo unspecified)
NF-kB SEAP reporter activity [1, 9]: 1.49
NF-kB SEAP reporter activity [1, 5]: 2.56
NF-kB SEAP reporter activity ([2]; agonist: LPS (TLR4) 0.1 ug/mL): 3.19
NF-kB SEAP reporter activity [2, 6]: 2.24
NF-kB SEAP reporter activity [2, 7]: 0.856
NF-kB SEAP reporter activity [2, 8]: 1.74

O=C(CBr)N1CC([N+](=O)[O-])([N+](=O)[O-])C1
NF-kB SEAP reporter activity [1, 10]: 0.542
NF-kB SEAP reporter activity [1, 11]: 0.295
NF-kB SEAP reporter activity ([3]; agonist: LPS (TLR4) 0.1 ug/mL): 0.335
NF-kB SEAP reporter activity [3, 6]: 0.252
NF-kB SEAP reporter activity [3, 7]: 0.0912
NF-kB SEAP reporter activity [3, 8]: 0.189

CCNC(=O)CC1N=C(c2ccc(Cl)cc2)c2cc(OC)ccc2-n2c(C)nnc21 (stereo unspecified)
NF-kB SEAP reporter activity [1, 9]: 1.41
NF-kB SEAP reporter activity [1, 5]: 2.47
NF-kB SEAP reporter activity ([2]; agonist: LPS (TLR4) 0.1 ug/mL): 2.57
NF-kB SEAP reporter activity [2, 6]: 1.9
NF-kB SEAP reporter activity [2, 7]: 0.886
NF-kB SEAP reporter activity [2, 8]: 1.43

Cc1sc2c(c1C)C(c1ccc(Cl)cc1)=NC(CC(N)=O)c1nnc(C)n1-2 (stereo unspecified)
NF-kB SEAP reporter activity [1, 9]: 1.43
NF-kB SEAP reporter activity [1, 5]: 2.38
NF-kB SEAP reporter activity ([2]; agonist: LPS (TLR4) 0.1 ug/mL): 2.51
NF-kB SEAP reporter activity [2, 6]: 1.97
NF-kB SEAP reporter activity [2, 7]: 0.734
NF-kB SEAP reporter activity [2, 8]: 1.69

COc1ccc2c(c[n+](C)c3c4cc5c(cc4ccc23)OCO5)c1OC.Cl
NF-kB SEAP reporter activity [1, 9]: 0.228
NF-kB SEAP reporter activity [1, 5]: 0.224
NF-kB SEAP reporter activity ([2]; agonist: LPS (TLR4) 0.1 ug/mL): 0.278
NF-kB SEAP reporter activity [2, 6]: 0.195
NF-kB SEAP reporter activity [2, 7]: 0.15
NF-kB SEAP reporter activity [2, 8]: 0.163

O=c1[nH]c2ccccc2n1C1CCN(Cc2ccc(-c3nc4cc5nc[nH]c5cc4nc3-c3ccccc3)cc2)CC1
NF-kB SEAP reporter activity [1, 9]: 0.45
NF-kB SEAP reporter activity [1, 5]: 1.05
NF-kB SEAP reporter activity ([2]; agonist: LPS (TLR4) 0.1 ug/mL): 1.2
NF-kB SEAP reporter activity [2, 6]: 0.187
NF-kB SEAP reporter activity [2, 7]: 0.317
NF-kB SEAP reporter activity [2, 8]: 0.427

Br.COc1ccc2c(c1)C13CCCCC1C(C2)N(C)CC3.O (stereo unspecified)
NF-kB SEAP reporter activity [1, 5]: 0.902
NF-kB SEAP reporter activity ([2]; agonist: LPS (TLR4) 0.1 ug/mL): 0.802
NF-kB SEAP reporter activity [2, 6]: 0.615
NF-kB SEAP reporter activity [2, 7]: 0.806
NF-kB SEAP reporter activity [2, 8]: 0.824

Br.CN1C2CC(OC(=O)C(CO)c3ccccc3)CC1C1OC12.O.O.O (stereo unspecified)
NF-kB SEAP reporter activity [1, 9]: 0.88
NF-kB SEAP reporter activity [1, 5]: 1.09
NF-kB SEAP reporter activity ([2]; agonist: LPS (TLR4) 0.1 ug/mL): 0.989
NF-kB SEAP reporter activity [2, 6]: 0.789
NF-kB SEAP reporter activity [2, 7]: 1.04
NF-kB SEAP reporter activity [2, 8]: 1.12

Cc1cccc(-c2ccnc3c(C(N)=O)cnn23)c1
NF-kB SEAP reporter activity ([1]; library stock concentration (final ~1000-fold dilution): .1 mM, cytotoxicity flag (confluency mask): not cytotoxic, agonist: Imiquimod (TLR7) […]): 0.791
NF-kB SEAP reporter activity ([1]; library stock concentration (final ~1000-fold dilution): .1 mM, cytotoxicity flag (confluency mask): not cytotoxic, agonist: MPLA (TLR4) […]): 1.15
NF-kB SEAP reporter activity ([4]; agonist: LPS (TLR4) 0.1 ug/mL): 1.21
NF-kB SEAP reporter activity [4, 6]: 1.28
NF-kB SEAP reporter activity [4, 7]: 1.25
NF-kB SEAP reporter activity [4, 8]: 1.13
